Inconclusive results are not listed. A number with no mark means an inactive call. Activity calls are given as the source filed them. The call rests on the fitted dose curve.
target: Acetylcholinesterase (Homo sapiens) (UniProt P22303); assay: Acetylcholinesterase (AChE) small molecule antagonists: colormetric cell-based qHTS assay (AID 1347395); details: SH-SY5Y cells AChE activity, colorimetric (Ellman); series mostly up to 115 µM; activity, negative = inhibition: at the top concentration; further: nearly all actives have a fitted effect of over 30% in size
Excerpt: National Center for Advancing Translational Sciences [NCATS]
Division of Preclinical Innovation [DPI]
U.S. Environmental Protection Agency [EPA]
National Institutes of Environmental Health Sciences [NIEHS]
National Toxicology Program [NTP]
U.S. Food and Drug Administration [FDA]
Acetylcholinesterase (AChE) is the primary cholinesterase in the body that hydrolyzes a key neurotransmitter, acetylcholine. Inhibition of AChE activity can lead to neurotoxicity. The known inhibitors include organophosphorous pesticides (OP), chemical warfare agents, drugs, and various phytochemicals.
A homogenous cell-based assay using the Amplite Colormetric acetylcholinesterase assay kit (AAT Bioquest, Sunnyvale, CA) was used to evaluate the chemicals in the Tox21 10K library that inhibit AChE activity. The assay uses 5, 5-dithiobis-(2-nitrobenzoic acid) (DTNB) to quantify the thiocholine produced from the hydrolysis of acetylthiocholine by AChE from the SH-SY5Y cells.
Tox21 Assay Protocol Summary:
For the cell-based AChE assay, 2,000 SH-SY5Y cells in 4 uL/well were dispensed into black, clear-bottom 1536-well plates using a Multidrop Combi dispenser (Thermo Scientific, MA). The assay plates were incubated overnight at 37 C to allow cells to attach to the wells, followed by the transfer of 23 nL of compound or DMSO (vehicle control) by a Pintool Station (Wako Automation, CA). The plates were incubated for 30 min at 37 C and 5% CO2, followed by the addition of 4 uL of detection cocktail solution (DTNB, acetylthiocholine) into each well using a Flying Reagent Dispenser (Beckman Coulter, CA) and then 90 min incubation at 37 C.
On the % scale 0 is the no-effect control and ±100 the full control effect; potency means the concentration at half of the fitted maximal effect.

Acetylcholinesterase (Homo sapiens), sequence (P22303 whole entry, looked up): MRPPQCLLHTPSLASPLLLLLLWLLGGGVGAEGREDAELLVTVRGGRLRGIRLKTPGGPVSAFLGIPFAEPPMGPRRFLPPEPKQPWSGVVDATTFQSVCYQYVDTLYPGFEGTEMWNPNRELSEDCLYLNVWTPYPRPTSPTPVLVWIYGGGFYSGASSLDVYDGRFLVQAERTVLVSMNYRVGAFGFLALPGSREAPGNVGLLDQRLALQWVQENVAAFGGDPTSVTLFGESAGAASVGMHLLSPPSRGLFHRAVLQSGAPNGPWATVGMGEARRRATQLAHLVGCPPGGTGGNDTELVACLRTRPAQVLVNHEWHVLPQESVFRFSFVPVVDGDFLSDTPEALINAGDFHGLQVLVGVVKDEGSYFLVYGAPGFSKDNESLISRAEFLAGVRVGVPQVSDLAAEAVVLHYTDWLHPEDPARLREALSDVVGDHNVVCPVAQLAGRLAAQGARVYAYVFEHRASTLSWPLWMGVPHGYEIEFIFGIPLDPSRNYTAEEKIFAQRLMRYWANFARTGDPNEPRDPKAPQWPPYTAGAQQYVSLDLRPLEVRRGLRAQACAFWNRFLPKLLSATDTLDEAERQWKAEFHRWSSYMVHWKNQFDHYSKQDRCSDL

Row | Structure (SMILES) | activity, negative = inhibition | Potency
1 | N#CC(C#N)=Cc1ccc(O)c(O)c1 | 6.37% [at 52.9 µM] | 
2 | CCCCNC(=O)OCC#CI |  | inactive
3 | Nc1cc(Cl)cc(C(=O)O)c1Cl |  | inactive
4 | Nc1ccccc1C(=O)OCC(O)CO (stereo not given) | 2.19% [at 52.9 µM] | 
5 | FC(F)OC(F)(F)C(F)Cl (stereo not given) | 0% | 
6 | CN(C)c1ccc(N=O)cc1 |  | inactive
7 | CC(C)CCCCCCCOC(=O)c1ccccc1C(=O)OCCCCCCCC(C)C | -5.26% | 
8 | CN(C)C(=O)Nc1cccc(OC(=O)NC(C)(C)C)c1 | 1.89% | 
9 | CC(C)OC(=O)Cc1ccccc1 | -2.97% | 
10 | CC(O)CN1CCN(CC(=O)[O-])CCN(CC(=O)[O-])CCN(CC(=O)[O-])CC1.[Gd+3] (stereo not given) | 1.14% [at 52.9 µM] | 
11 | COC(=O)Cc1ccccc1 | 2.8% | 
12 | CCOC(=O)c1cn2nc(OP(=S)(OCC)OCC)cc2nc1C |  | 35.6 µM (active)
13 | NCCc1cc(O)c(O)cc1O | 0.119% [at 52.9 µM] | 
14 | CCOC(C(=O)OCCN(C)C)(c1ccccc1)c1ccccc1 | 0% [at 52.9 µM] | 
15 | COC1CC(=C(c2cccs2)c2cccs2)C[N+](C)(C)C1 (stereo not given) | -5.37% [at 52.9 µM] | 
16 | O=C(NC(=O)c1cc(F)c(F)cc1Cl)Nc1cc(F)ccc1N1CCC(C(=O)O)CC1 | -0.624% [at 52.9 µM] | 
17 | C=CC(=O)OCC | 1.32% | 
18 | CCCCCl | -2.86% | 
19 | O=C(Cc1ccccc1)OCCc1ccccc1 | 7.15% | 
20 | CCCC[N+]1(C)[C@@H]2CC(OC(=O)[C@H](CO)c3ccccc3)C[C@H]1[C@@H]1O[C@@H]12 (stereo not given in full) | -0.505% [at 52.9 µM] | 

Row | Structure (SMILES) | activity, negative = inhibition | Potency
21 | CCOP(=S)(S)OCC |  | 16.7 µM (active)
22 | O=[N+]([O-])O[C@H]1CO[C@H]2[C@@H]1OC[C@H]2O[N+](=O)[O-] | 1.29% [at 52.9 µM] | 
23 | O=C(N/N=C/c1ccc([N+](=O)[O-])o1)c1cc([N+](=O)[O-])cc([N+](=O)[O-])c1O | -7.71% [at 52.9 µM] | 
24 | CCOC(=O)NC(O)C(Cl)(Cl)Cl (stereo not given) | 6.42% [at 52.9 µM] | 
25 | COc1ccc(C(=O)c2c(C)n(CCN3CCOCC3)c3ccccc23)cc1 | 1.24% [at 52.9 µM] | 
26 | N#CC1(N=NC2(C#N)CCCCC2)CCCCC1 | 0.606% | 
27 | C=C(Cl)Cl | 0.205% | 
28 | FC(Cl)(Cl)C(F)(Cl)Cl | -0.268% | 
29 | C[C@]12C=CC3=C4CCC(=O)C=C4CC[C@H]3[C@@H]1CC[C@@H]2O |  | inactive
30 | O=CC=O | -0.145% | 
31 | NP(N)(=O)NC(=O)c1ccc(F)cc1 | -10.8% [at 52.9 µM] | 
32 | CCN(C(C)=O)c1cccc(-c2ccnc3c(C#N)cnn23)c1 | -9.27% [at 52.9 µM] | 
33 | C=C(C)C(=O)OCCCCOC(=O)C(=C)C | 4.42% | 
34 | CC[N+]1(CCOC(=O)C(O)(c2ccccc2)c2ccccc2)CCCCC1 | -0.436% [at 52.9 µM] | 
35 | NC(=S)c1c(Cl)cccc1Cl | 2.56% | 
36 | Nc1ccc2c(c1)Cc1ccccc1-2 | -0.142% | 
37 | CN1CC[C@]23c4c5ccc(O)c4O[C@H]2[C@@H](O)CC[C@H]3[C@H]1C5 | 2.1% | 
38 | CN(C1CCCCC1)C1CCCCC1 | 0% | 
39 | CCCCC#N | 2.31% | 
40 | C=CCN1C[C@H](C)N([C@H](c2ccc(C(=O)N(CC)CC)cc2)c2cccc(OC)c2)C[C@H]1C | 0.708% [at 52.9 µM] | 

Reference: PubChem BioAssay (Tox21)
